In PubChem BioAssay (NCATS):
Records with an inconclusive call do not appear. Where a call stands in place of a potency, no number is given. Calls of active or inactive are those of the source. Unless noted, the call rests on the fitted dose curve; in most records, active means well fitted curve in the direction sought with a large enough effect; inconclusive means small, poorly fitted or top-dose-only effect, or another doubt; inactive means no such curve, though single readings can be large; an effect the other way counts as inactive or inconclusive.

Tests used:
[1] = Quantitative High-Throughput drug screen in 47 multiple myeloma cell lines against the NCATS MIPE library collection: RPMI8226_ATCC cell viability assay (AID 1919871); further: potency means the concentration at half of the fitted maximal effect; nearly all actives have a fitted effect of over 30% in size
In short: (§1)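 Readout: median RLU from CellTiter-Glo after 5 min at room temperature. Preceding step was 48 h drug treatment of 500 cells/well at 37 °C, 5% CO2, with DMSO-only and media-only control wells.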

[2] = Quantitative High-Throughput drug screen in 47 multiple myeloma cell lines against the NCATS MIPE library collection: OPM2_DSMZ cell viability assay (AID 1919872); further: nearly all actives have a fitted effect of over 30% in size; further: potency means the concentration at half of the fitted maximal effect
In short: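 Inhibition of cell viability is measured here. Each line was plated at 500 cells per well, treated with MIPE 4.0 drugs, kept 48 hours at 37C, then assayed for ATP content by CellTiter-Glo luminescence.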

[3] = Quantitative High-Throughput drug screen in 47 multiple myeloma cell lines against the NCATS MIPE library collection: KMS28BM_JCRB cell viability assay (AID 1919874); further: nearly all actives have a fitted effect of over 35% in size; further: potency means the concentration at half of the fitted maximal effect
In short: as §1

[4] = qHTS for identification of novel therapeutic agents for treatment of microphthalmiaassociated transcription factor (MiT) renal cell carcinoma (RCC) (AID 1963991); conditions: CellTiter-Glo, 48 h, stronger effect = lower value
In short: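 Three TFE3-fusion RCC lines (UOK109, UOK124, UOK145), 500 cells/well in complete medium, were treated with MIPE 4.0 compounds for 48 hours at 37 C. Viability was by CellTiter-Glo luminescence, normalized to DMSO (100%) and empty wells (0%); curves fitted over 11 concentrations.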

[5] = Quantitative High-Throughput drug screen in 47 multiple myeloma cell lines against the NCATS MIPE library collection: KMS11_JCRBsus cell viability assay (AID 1919873); further: nearly all actives have a fitted effect of over 50% in size; further: potency means the concentration at half of the fitted maximal effect
In short: as §1

[6] = qHTS drug screen for cell cycle checkpoint inhibitors in PARPi-resistant BRCA-mutant ovarian cancer cell lines. (AID 1963452; calls by dose curve); conditions: PEO1/OlaR viability, CellTiter-Glo luminescence, 96 h, stronger effect = lower value
In short: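 PEO1, PEO4 and PEO1/OlaR ovarian cancer cells, 600 per well, exposed 96 h at 37C to a dilution series. Viability read by CellTiter-Glo luminescence, normalized to DMSO and empty wells; activity summarized as Z-AUC.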

[7] = qHTS profiling for inhibitors of Plasmodium falciparum proliferation (AID 504749); further: potency means the concentration at half of the fitted maximal effect; on all read-outs here: nearly all actives have a fitted effect of over 60% in size; conditions: P. falciparum in erythrocytes, SYBR Green DNA, 72 h; for activity, negative = inhibition: at 28.7 µM (top of the series)
In short: (§2)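 Fluorescence of SYBR Green-bound parasite DNA, read at 485/535 nm, served as the growth measure. Infected erythrocytes were cultured with compound 72 h; artemisinin (0.29 uM) and DMSO wells defined the normalization range.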

3D7 = assay: as above; conditions: P. falciparum in erythrocytes, SYBR Green DNA, 72 h; series mostly up to 28.7 µM
In short: as §2

7G8 = assay: as above; conditions: P. falciparum in erythrocytes, SYBR Green DNA, 72 h; series mostly up to 28.7 µM
In short: as §2

AA1029 = assay: as above; conditions: P. falciparum in erythrocytes, SYBR Green DNA, 72 h; series mostly up to 28.7 µM
In short: as §2

AS120 = assay: as above; conditions: P. falciparum in erythrocytes, SYBR Green DNA, 72 h; series mostly up to 28.7 µM
In short: as §2

ATS189 = assay: as above; conditions: P. falciparum in erythrocytes, SYBR Green DNA, 72 h; series mostly up to 28.7 µM
In short: as §2

ATS95 = assay: as above; conditions: P. falciparum in erythrocytes, SYBR Green DNA, 72 h; series mostly up to 28.7 µM
In short: as §2

C2A = assay: as above; conditions: P. falciparum in erythrocytes, SYBR Green DNA, 72 h; series mostly up to 28.7 µM
In short: as §2

CP185 = assay: as above; conditions: P. falciparum in erythrocytes, SYBR Green DNA, 72 h; series mostly up to 28.7 µM
In short: as §2

CP191 = assay: as above; conditions: P. falciparum in erythrocytes, SYBR Green DNA, 72 h; series mostly up to 28.7 µM
In short: as §2

CP192 = assay: as above; conditions: P. falciparum in erythrocytes, SYBR Green DNA, 72 h; series mostly up to 28.7 µM
In short: as §2

CP194 = assay: as above; conditions: P. falciparum in erythrocytes, SYBR Green DNA, 72 h; series mostly up to 28.7 µM
In short: as §2

[8] = KB-8-5-11 P-gp reporter qHTS against the NCATS DSHEA and TCM libraries (AID 1919977)
In short: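 P-gp-overexpressing KB-8-5-11 cells were screened in colchicine-free medium at 500 cells/well, as a titration series. Cells were exposed for 72 h at 37C. Viability was read by CellTiter-Glo luminescence after 30 min at room temperature.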

[9] = TFE3-RCC UOK109 viability, measured here: UOK109 Z-AUC
[10] = TFE3-RCC viability, measured here: UOK124 Z-AUC
[11] = TFE3-RCC viability, measured here: UOK145 Z-AUC
[12] = measured here: PEO1 parental Z-AUC

SMILES: CC(=CCCC1=CCC(C2=CC(=O)OC2O)OC1O)CCC1=C(C)CCCC1(C)C (configuration not stated)
- Potency [1]: 0.0118 µM (active)
- Potency [2]: inactive
- Potency [3]: 2.64 µM (active)
- z-score [4, 9]: 0.667
- z-score [4, 10]: 0.534
- z-score [4, 11]: -0.0671

SMILES: COc1ccc(N(C(=O)Oc2c(C)cccc2C)c2ccnc(Nc3ccc(N4CCN(C)CC4)cc3)n2)c(OC)c1
- Potency [1]: 4.18 µM (active)
- Potency [5]: 9.35 µM (active)
- Potency [3]: 7.43 µM (active)
- Z-AUC [6]: -0.241 (inactive)
- Z-AUC [6, 12]: 0.364
- Z-AUC ([6]; measured here: PEO4 Z-AUC): 0.481

SMILES: CCC(=O)OC1CCC2C3CCC4=CC(=O)CC[C@@]4(C)C3CC[C@]12C (some centres not stated)
- Potency [2]: inactive
- Potency [5]: inactive
- Potency [3]: inactive
- z-score [4, 9]: 0.231
- z-score [4, 10]: 0.282
- z-score [4, 11]: -0.0668

SMILES: CCCCCCCCCC(CC)c1ccc(S(=O)(=O)O)cc1 (configuration not stated)
- activity, negative = inhibition ([7]; parasite line A): 4.98% (inactive)
- activity, negative = inhibition ([7]; parasite line B): 0.132% (inactive)
- Potency (3D7): inactive
- Potency (7G8): inactive
- Potency (AA1029): inactive
- Potency (AS120): inactive
- Potency (ATS189): inactive
- Potency (ATS95): inactive
- Potency (C2A): inactive
- Potency (CP185): inactive
- Potency (CP191): inactive
- Potency (CP192): inactive
- Potency (CP194): inactive

SMILES: CN1C2CCC1CC(OC(=O)c1cc(Cl)cc(Cl)c1)C2 (configuration not stated)
- activity, negative = inhibition ([7]; parasite line A): -1.17% (inactive)
- activity, negative = inhibition ([7]; parasite line B): 5.18% (inactive)
- Potency (3D7): inactive
- Potency (7G8): 6.31 µM (active)
- Potency (AA1029): inactive
- Potency (AS120): inactive
- Potency (ATS189): inactive
- Potency (ATS95): inactive
- Potency (C2A): inactive
- Potency (CP185): inactive
- Potency (CP191): inactive
- Potency (CP192): inactive
- Potency (CP194): inactive

SMILES: CCCN1CCC[C@H](c2cccc(O)c2)C1
- activity, negative = inhibition ([7]; parasite line A): 8.52% (inactive)
- activity, negative = inhibition ([7]; parasite line B): -0.779% (inactive)
- Potency (3D7): inactive
- Potency (AA1029): inactive
- Potency (AS120): inactive
- Potency (ATS189): inactive
- Potency (ATS95): inactive
- Potency (C2A): inactive
- Potency (CP185): inactive
- Potency (CP191): inactive
- Potency (CP192): inactive
- Potency (CP194): inactive

SMILES: Cc1ccc(Cl)c(O)c1
- activity, negative = inhibition ([7]; parasite line A): 9.64% (inactive)
- activity, negative = inhibition ([7]; parasite line B): 15% (inactive)
- Potency (3D7): inactive
- Potency (7G8): inactive
- Potency (AA1029): inactive
- Potency (AS120): inactive
- Potency (ATS189): inactive
- Potency (ATS95): inactive
- Potency (C2A): inactive
- Potency (CP185): inactive
- Potency (CP191): inactive
- Potency (CP192): inactive
- Potency (CP194): inactive

SMILES: O=C(O)c1ccccc1O
- outcome [8]: inactive

SMILES: CC(C)[C@H]1C(=O)N[C@H](CO)Cc2c[nH]c3cccc(c23)N1C
- Potency [2]: 0.0662 µM (active)
- Potency [5]: inactive
- Z-AUC [6]: 0.277 (inactive)
- Z-AUC [6, 12]: -0.654
- Z-AUC ([6]; measured here: PEO4 Z-AUC): -0.578

SMILES: COC(C)(C)CCCC(C)C/C=C/C(C)=C/C(=O)OC(C)C (configuration not stated)
- Potency (ATS95): inactive
- Potency (C2A): inactive
- Potency (CP185): inactive

SMILES: C[C@]12CCC(=O)C(O)=C1CC[C@@H]1[C@H]3CCC(=O)[C@@]3(C)CC[C@@H]12
- Potency [2]: inactive
- Potency (3D7): inactive
- Potency (7G8): inactive
- Potency (AS120): inactive
- Potency (CP191): inactive
- Potency (CP192): inactive
- Potency (CP194): inactive

SMILES: O=S(=O)(CC1CS1)c1ccc(Oc2ccccc2)cc1 (configuration not stated)
- Potency [5]: 26.4 µM (active)
- Z-AUC [6]: 1.02 (inactive)
- Z-AUC [6, 12]: 1.86
- Z-AUC ([6]; measured here: PEO4 Z-AUC): 1.74

SMILES: Cc1cc(O)ccc1Cl
- activity, negative = inhibition ([7]; parasite line A): 4.69% (inactive)
- activity, negative = inhibition ([7]; parasite line B): -0.29% (inactive)
- Potency (3D7): inactive
- Potency (AA1029): inactive
- Potency (AS120): inactive
- Potency (ATS189): inactive
- Potency (ATS95): inactive
- Potency (C2A): inactive
- Potency (CP185): inactive
- Potency (CP191): inactive
- Potency (CP192): inactive
- Potency (CP194): inactive

SMILES: C[C@](O)(COc1ccc(C#N)cc1)C(=O)Nc1ccc(C#N)c(C(F)(F)F)c1
- Potency [2]: inactive
- Z-AUC [6]: 0.66 (inactive)
- Z-AUC [6, 12]: 0.716
- Z-AUC ([6]; measured here: PEO4 Z-AUC): 0.592

SMILES: O=C1C=CC[C@@H]2[C@H]3CCCN4CCC[C@@H](CN12)[C@@H]34
- Potency [2]: inactive
- Potency [5]: inactive
- Z-AUC [6]: 0.0265 (inactive)
- Z-AUC [6, 12]: 1.52
- Z-AUC ([6]; measured here: PEO4 Z-AUC): 0.946

SMILES: O=C(O)COc1ccccc1
- activity, negative = inhibition ([7]; parasite line A): -0.911% (inactive)
- activity, negative = inhibition ([7]; parasite line B): 7.97% (inactive)
- Potency (3D7): inactive
- Potency (7G8): inactive
- Potency (AA1029): inactive
- Potency (AS120): inactive
- Potency (ATS189): inactive
- Potency (ATS95): inactive
- Potency (C2A): inactive
- Potency (CP185): inactive
- Potency (CP191): inactive
- Potency (CP192): inactive
- Potency (CP194): inactive

SMILES: O=C(O)C(Cl)Cl
- activity, negative = inhibition ([7]; parasite line A): 7.93% (inactive)
- activity, negative = inhibition ([7]; parasite line B): -3.72% (inactive)
- Potency (3D7): inactive
- Potency (7G8): inactive
- Potency (AA1029): inactive
- Potency (AS120): inactive
- Potency (ATS189): inactive
- Potency (ATS95): inactive
- Potency (C2A): inactive
- Potency (CP185): inactive
- Potency (CP191): inactive
- Potency (CP192): inactive
- Potency (CP194): inactive

SMILES: CC(=O)[O][Hg][c]1ccccc1
- Potency ([7]; parasite line A): 3.98 µM (active)
- Potency ([7]; parasite line B): 6.31 µM (active)
- Potency (3D7): 12.6 µM (active)
- Potency (7G8): 1 µM (active)
- Potency (AA1029): 4.47 µM (active)
- Potency (AS120): 3.98 µM (active)
- Potency (ATS189): 11.2 µM (active)
- Potency (ATS95): 4.47 µM (active)
- Potency (CP185): 5.01 µM (active)
- Potency (CP191): 8.91 µM (active)
- Potency (CP192): 9.53 µM (active)
- Potency (CP194): 9.53 µM (active)

SMILES: CC1=C(C/C=C(\C)CCC[C@H](C)CCC[C@H](C)CCCC(C)C)C(=O)c2ccccc2C1=O
- outcome [8]: inactive

SMILES: C[C@H]1CCCC=CC2C[C@H](O)C[C@@H]2[C@H](O)C=CC(=O)O1 (some centres not stated)
- z-score [4, 9]: -3.99
- z-score [4, 10]: -3.69
- z-score [4, 11]: -5.31

SMILES: C[C@@H]1CC[C@H]2[C@@H](C)C(=O)O[C@@H]3O[C@@]4(C)CC[C@H]1[C@]32OO4
- Potency [2]: 0.264 µM (active)
- Potency [5]: inactive
- z-score [4, 9]: 0.72
- z-score [4, 10]: 0.74
- z-score [4, 11]: 0.344
